Test results from PubChem BioAssay AID1259415 (National Center for Advancing Translational Sciences (NCATS), 2018).
The whole screen tested about 410,000 compounds, of which about 18,000 (4.4%) were called active. Not shown: some 7% with an inconclusive outcome. The entries come from a sample that favours actives as a whole. Values without a mark were called inactive. Cut-off read from the data, not from the text of the source: active = activity change below about -60%; inconclusive = no clear call, values can overlap the other calls; inactive = above about -39%.

Test: qHTS Assay for inhibitors of the human cytomegalovirus (HCMV)
Details: HFF cells, HCMV-luciferase reporter, 72 h; at 57.5 µM; active compounds read low
How it was run: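 Cell-based, HFFs, 1000 cells/well, 16 h 37C; cpds in DMSO + HCMV-luc, MOI 1 PFU/cell; 72 h 37C; OneGlo luminescence after 5 min RT; norm. to buffer vs Salinomycin 10uM.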
% is set by controls: 0 for no effect and ±100 for the full control effect.

| SMILES | activity change, negative = inhibition |
| --- | --- |
| [O-][N+]12CCCCC1CCCC2CO (configuration not stated) | -29% |
| Cn1c(=O)nc2n(-c3ccc(Br)cc3)c3cccc(Cl)c3cc-2c1=O | -1.09% |
| CCc1ccc(NC(=O)CCNS(=O)(=O)c2cccs2)cc1 | 24.2% |
| Nc1cc(N)nc(SCC(=O)Nc2cccc(S(=O)(=O)N3CCCCC3)c2)n1 | -9.15% |
| CCc1ccc(CNC(=O)c2cc3cc4ccc(OC)cc4nc3o2)cc1 | -26.2% |
| CCc1ccc(C2C(C(=O)Nc3ccccc3)=C(C)Nc3c(C(=O)Nc4ccc(C)cc4)cnn32)cc1 (configuration not stated) | -39.9% |
| CCOC(=O)CNc1nc(Cl)nc(Nc2ccc(OC)cc2OC)n1 | -6.89% |
| CCc1ccc(NC(=O)c2cnc3c(-c4ccccc4)c(C)nn3c2C)cc1 | -0.863% |
| C[C@@H]1CCCCO[C@H](CN(C)Cc2ccccc2)[C@@H](C)CN([C@H](C)CO)C(=O)c2cc(NS(=O)(=O)c3ccc(Cl)cc3)ccc2O1 | -31.2% |
| COc1ccc(NS(=O)(=O)c2ccc(N3CCOCC3)c(NC(=O)c3ccccc3Br)c2)cc1 | 0% |
| N#C/C(=C/c1cccc([N+](=O)[O-])c1)c1nnc2n1CCCCC2 | -95.5% (active) |
| Cc1ccc(C(=O)Nc2c(C(=O)NC(C)(C)C)oc3ccccc23)cc1 | -18.8% |
| O=C(Cn1nnc(-c2ccccc2)n1)NC(=O)NC1CCCC1 | 11.9% |
| CC(=O)c1ccc(S(=O)(=O)NCCC(=O)N2CCN(c3ccccn3)CC2)cc1 | 60.8% |
| CCOc1ccccc1NC(=O)CCn1cnnn1 | -4.13% |
| CCN1CCN(C(c2ccc(C)cc2)c2c(O)cc(C)n(Cc3ccco3)c2=O)CC1 (configuration not stated) | 25% |
| O=S(=O)(c1ccc2nc(N3CCN(c4cccc(Cl)c4)CC3)ccc2c1)N1CCCCC1 | 6.51% |
| Cc1ccc2c(C(=O)CN3CCCC3)c(C)[nH]c2c1 | -81.5% (active) |
| CC(=O)Nc1ccc(S(=O)(=O)N2CCn3cccc3C2C)cc1 (configuration not stated) | 36.8% |
| CCCCOc1ccc(CN2C(=O)C(=O)c3cc(Br)cc(C)c32)cc1OC | -102% (active) |
| O=C(Nc1nc2ccc(F)cc2s1)c1nc(SCc2ccccc2F)ncc1Cl | 7.44% |
| COc1cccc(NC(=O)C2C(c3ccccc3)C2(Cl)Cl)c1 (configuration not stated) | -32.5% |

| SMILES | activity change, negative = inhibition |
| --- | --- |
| O=C(Cn1c(=O)n(Cc2ccccc2)c(=O)c2sc3ccccc3c21)Nc1ccccc1F | 20.5% |
| Nc1nc(Nc2ccccc2F)nc(NC2CCCCC2)c1[N+](=O)[O-] | -66% (active) |
| C=CCNCCCCOc1ccccc1 | 16.3% |
| Cc1cc(C)c(SCCc2ccncc2)c(C)c1 | -63.8% (active) |
| COc1ccc(-c2cc(=O)oc3cc(OC(C)C(=O)NCC4CCC(C(=O)O)CC4)ccc23)cc1 (configuration not stated) | 5.3% |
| COc1ccc(Cn2ccn(CC(=O)Nc3cc(C)ccc3C)c(=O)c2=O)cc1 | 15.8% |
| Cc1ccc2c(c1)N(C(=O)Nc1ccc(Br)cc1F)CCO2 | -2.87% |
| CN(c1ccccc1)S(=O)(=O)c1ccc(C(=O)NCc2cccnc2)cc1 | -0.899% |
| Cc1[nH]c2ccccc2c1C(=O)COC(=O)c1c(-c2ccccc2)noc1C | -67.3% (active) |
| CCn1c(C(C)NC(=O)c2ccc(C)cc2)n[nH]c1=S (configuration not stated) | 12.4% |
| COc1cccc(CNc2nc(NCc3ccccc3OC)nc3ccsc23)c1 | -90.2% (active) |
| CC(=O)C(C)n1cnc2scc(-c3ccc(C)cc3)c2c1=O (configuration not stated) | -61% (active) |
| CCc1nc(-c2cc(S(=O)(=O)N3CCN(c4ccc(OC)cc4)CC3)ccc2OC)no1 | 48.2% |
| Cc1cccnc1C(NC(=O)C1CCN(Cc2ccc(Cl)c(Cl)c2)CC1)c1ccc(Cl)cc1 (configuration not stated) | -88.1% (active) |
| CN(C)C1=NC[C@H](Cc2ccccc2)N1CCc1ccc(F)cc1 | -5.86% |
| Cc1ccc(Cn2nnc3c(=O)[nH]c(C4CCN(S(=O)(=O)/C=C/c5ccccc5)CC4)nc32)cc1 | 48.5% |
| CCOc1ccc(C(=O)Nc2ccc3nc4c(c(Nc5ccccc5OC)c3c2)CCCC4)cc1 | -83.9% (active) |
| O=C(O)c1cc(S(=O)(=O)N(Cc2ccccc2)c2ccccc2)ccc1Cl | -27.4% |
| O=C(CCn1c(=O)c2ccccc2n(Cc2ccc(Cl)cc2)c1=O)NCc1ccc2c(c1)OCO2 | 10.1% |
| O=C(CSc1nccn1Cc1ccc(Cl)cc1)NCc1ccccc1 | -18.2% |
| CCOc1cccc2cc(-c3cn4c(n3)sc3cc(C)ccc34)c(=O)oc12 | 0.706% |
| CCOc1ccccc1N(C)C(=O)c1cc2c(s1)-c1ccccc1OC2 | 2.75% |

| SMILES | activity change, negative = inhibition |
| --- | --- |
| CCC(C)(C)c1ccc(Oc2ccc(NC(=O)COC(=O)C3=COCCO3)cc2)cc1 | -70.9% (active) |
| Cc1ccc(-n2nc(C)c3c(C)cc(=O)n(CC(=O)Nc4ccc(C(C)C)cc4)c32)cc1 | 11% |
| Cc1ccc2nc(COc3ccccc3NC(=O)Nc3ccc(F)c(Cl)c3)cc(=O)n2c1 | 9.77% |
| Cc1ccc2cc(CCNC(=O)c3ccc4c(c3)OCO4)c(=O)[nH]c2c1 | -60.5% (active) |
| O=C(Nc1ccc(-c2csc(Nc3cccc(C(F)(F)F)c3)n2)cc1)c1cccc(C(F)(F)F)c1 | -66.8% (active) |
| CCn1nnc(NC(=O)c2cc(Cl)c(OC)c(Cl)c2)n1 | 16.3% |
| CN(C)c1ccc(NC(=S)N(CCc2ccccc2)C2CC(=O)N(c3c(Cl)cccc3Cl)C2=O)cc1 (configuration not stated) | -21.4% |
| COc1ccccc1OCC(=O)Nc1nnc2n1CCS2 | 1.36% |
| O=C(NC1CCCC1)N1CC(=O)N2[C@H](C1)[C@@H](c1ccc(Br)cc1)[C@@H]2CO | 13.9% |
| c1ccc2c(C[n+]3csc4ccccc43)cccc2c1 | 91.5% |
| O=C(COc1ccccc1F)Nc1ccc(C(=O)OCc2cc(=O)n3nc(C4CC4)sc3n2)cc1 | 10.3% |
| COc1cc(C(=O)Nc2ccc(OCc3cc(=O)n4cc(C)sc4n3)cc2)cc(OC)c1OC | 13.1% |
| Cc1nc2ccc(S(=O)(=O)N(CC(=O)Nc3ccc(F)cc3)Cc3ccccc3)cc2s1 | -20.3% |
| Cc1ccc(Cl)cc1NC(=O)/C(C#N)=C\c1cn(Cc2ccc(F)cc2)c2ccccc12 | -6.14% |
| CCCc1nc2scc(-c3ccc(C)cc3)c2c(=O)n1N | -13.5% |
| OCCN1CCN(C(=S)c2ccc(-c3ccccc3)cc2)CC1 | -79.4% (active) |
| Cc1cn(C)c(CC(=O)NCc2ccc(Cl)cc2)c1C(=O)O | -3.74% |
| COc1cccc(CCNC(=O)c2cccc(NC(=O)C3=C(C)OCCS3)c2)c1 | -34.7% |
| Cc1cccc(OCCCC(=O)Nc2sc3c(c2C(N)=O)CCC(C)C3)c1 (configuration not stated) | -6.01% |
| O=C(CO/N=C/c1ccccc1O)NNC(=O)c1ccccc1Cl | 35% |
| O=C(CCC(=O)N/N=C/c1ccc(Br)o1)N/N=C/c1ccc(Br)o1 | -61.8% (active) |
| O=C(CSc1nc(=O)n(Cc2cccnc2)c2c1CCC2)Nc1ccc(F)cc1F | -15.2% |

| SMILES | activity change, negative = inhibition |
| --- | --- |
| CSc1cccc(NC(=O)CN2C(=O)CCc3cc(S(=O)(=O)N4CCCCC4)ccc32)c1 | 23.2% |
| O=[N+]([O-])c1cnc2ccc3ccccc3c2c1 | -96.3% (active) |
| CC(=O)c1cc(C#N)c(N2CCCCC2)nc1C | -92.4% (active) |
| CC(=O)Nc1ccc(NC(=O)CSc2nnc(C3CC3)n2-c2ccccc2)cc1 | 0% |
| NS(=O)(=O)c1ccc(CNC(=O)c2cnccn2)cc1 | 8.17% |
| N#Cc1ccc(C2=CC(=O)C[C@H](c3ccc(Cl)cc3)C2)cc1 | 10.5% |
| COc1ccccc1C1C(C(=O)N2CCCCC2)=C(C)Nc2nc3ccccc3n21 (configuration not stated) | 1.21% |
| COC(=O)/C=C\C(=O)Nc1cccc([N+](=O)[O-])c1 | -87.4% (active) |
| Cc1c(C(=O)NCc2ccccc2)cnn1-c1ccccc1 | -15.9% |
| CC(C)(C)[C@H]1C=C(C(=O)NCc2ccccc2)O[C@@H](OCc2ccc(CO)cc2)C1 | -2.88% |
| Cc1ccc(-n2cc3ccc([N+](=O)[O-])cc3n2)cc1 | 46.8% |
| O=C(Nc1ccccc1Cl)N1CCC(CN2CCCCC2)CC1 | -10.2% |
| C/C(=N\NC(=O)COc1c(C)cccc1C)c1cccs1 | -1.76% |
| CSc1ncccc1C(=O)N1CCCC(CCC(=O)NCc2ccccc2F)C1 (configuration not stated) | -1.95% |
| CCn1c(SCC(=O)NC2CC2)nnc1-c1ccncc1 | 56.4% |
| COc1ccc(C(=O)NCC(c2ccco2)N2CCc3ccccc32)cc1OC (configuration not stated) | -5.62% |
| O=C(OCc1nnc(-c2ccccc2)o1)c1cc(=O)[nH]c2ccccc12 | -98.7% (active) |
| COc1cccc(CNc2ncc(-c3ccccc3)n2C)c1 | 34.7% |
| Cc1c(CN2CCC(CO)(CCOc3ccccc3)CC2)[nH]c2ccc(Cl)cc12 | -92.5% (active) |
| CCS(=O)(=O)N1CCc2cc(C(=O)NCc3ccc(C)cc3)ccc21 | -3.25% |
| Cc1ccc(CCNC(=O)Cn2c(-c3cccs3)cc3cc(F)ccc32)cc1 | -16.7% |
